Measurements taken from the supplement of paper PMC9694430.

Experiments:
Assay in all cases: thermal shift delta Tm vs DMSO control; higher = stronger stabilization (binding)
Conditions in all cases: 12.5 µM; protein concentration 2 µM
LOC_OS02G45750-cb003 = tested on: LOC_OS02G45750-cb003
Summary of the method: (§1)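 Compounds dissolved in DMSO were added to purified rice kinase domain constructs, which had been expressed in E. coli, for differential scanning fluorimetry. Each well held 19.5 μl of 2 μM kinase in 100 mM potassium phosphate pH 7.5, 150 mM NaCl, 10% glycerol and 5 × SYPRO Orange. Fluorescence was followed from 25°C to 95°C at a rate of 0.05°C/s. Shifts in Boltzmann-fitted melting temperature are triplicate means relative to DMSO-only protein.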

LOC_OS02G54510-cb004 = tested on: LOC_OS02G54510-cb004
Summary of the method: as §1

LOC_OS03G04050-cb001 = tested on: LOC_OS03G04050-cb001
Summary of the method: as §1

LOC_OS03G12390-cb001 = tested on: LOC_OS03G12390-cb001
Summary of the method: as §1

LOC_OS03G27990-cb004 = tested on: LOC_OS03G27990-cb004
Summary of the method: as §1

LOC_OS03G50450-cb001 = tested on: LOC_OS03G50450-cb001
Summary of the method: as §1

LOC_OS03G50810-cb003 = tested on: LOC_OS03G50810-cb003
Summary of the method: as §1

LOC_OS04G35114-cb001 = tested on: LOC_OS04G35114-cb001
Summary of the method: as §1

LOC_OS04G38480-cb003 = tested on: T1, LOC_OS04G38480-cb003
T1 sequence (whole entry): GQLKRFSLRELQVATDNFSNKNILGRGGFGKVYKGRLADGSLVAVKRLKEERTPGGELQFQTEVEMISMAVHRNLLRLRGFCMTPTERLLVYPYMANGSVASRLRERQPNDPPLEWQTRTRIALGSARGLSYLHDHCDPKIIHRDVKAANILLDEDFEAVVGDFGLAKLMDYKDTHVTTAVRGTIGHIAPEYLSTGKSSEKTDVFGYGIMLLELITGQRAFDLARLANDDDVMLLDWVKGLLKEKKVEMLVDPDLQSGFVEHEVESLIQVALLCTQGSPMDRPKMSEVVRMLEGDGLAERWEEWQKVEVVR
Summary of the method: as §1

LOC_OS04G41100-cb001 = tested on: T2, LOC_OS04G41100-cb001
T2 sequence (whole entry): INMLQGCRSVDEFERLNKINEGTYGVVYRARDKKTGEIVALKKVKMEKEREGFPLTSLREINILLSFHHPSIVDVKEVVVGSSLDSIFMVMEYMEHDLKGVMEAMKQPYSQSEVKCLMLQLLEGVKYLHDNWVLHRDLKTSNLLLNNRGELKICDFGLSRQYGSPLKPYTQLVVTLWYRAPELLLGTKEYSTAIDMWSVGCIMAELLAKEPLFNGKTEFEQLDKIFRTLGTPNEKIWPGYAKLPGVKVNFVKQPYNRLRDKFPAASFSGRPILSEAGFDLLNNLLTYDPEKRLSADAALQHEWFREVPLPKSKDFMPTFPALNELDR
Summary of the method: as §1

LOC_OS04G57630-cb004 = tested on: LOC_OS04G57630-cb004
Summary of the method: as §1

LOC_OS05G07850-cb002 = tested on: LOC_OS05G07850-cb002
Summary of the method: as §1

LOC_OS05G16824-cb004 = tested on: LOC_OS05G16824-cb004
Summary of the method: as §1

LOC_OS05G28520-cb001 = tested on: LOC_OS05G28520-cb001
Summary of the method: as §1

LOC_OS05G30820-cb001 = tested on: LOC_OS05G30820-cb001
Summary of the method: as §1

LOC_OS05G43570-cb004 = tested on: LOC_OS05G43570-cb004
Summary of the method: as §1

LOC_OS06G16330-cb003 = tested on: LOC_OS06G16330-cb003
Summary of the method: as §1

LOC_OS06G22820-cb001 = tested on: T3, LOC_OS06G22820-cb001
T3 sequence (whole entry): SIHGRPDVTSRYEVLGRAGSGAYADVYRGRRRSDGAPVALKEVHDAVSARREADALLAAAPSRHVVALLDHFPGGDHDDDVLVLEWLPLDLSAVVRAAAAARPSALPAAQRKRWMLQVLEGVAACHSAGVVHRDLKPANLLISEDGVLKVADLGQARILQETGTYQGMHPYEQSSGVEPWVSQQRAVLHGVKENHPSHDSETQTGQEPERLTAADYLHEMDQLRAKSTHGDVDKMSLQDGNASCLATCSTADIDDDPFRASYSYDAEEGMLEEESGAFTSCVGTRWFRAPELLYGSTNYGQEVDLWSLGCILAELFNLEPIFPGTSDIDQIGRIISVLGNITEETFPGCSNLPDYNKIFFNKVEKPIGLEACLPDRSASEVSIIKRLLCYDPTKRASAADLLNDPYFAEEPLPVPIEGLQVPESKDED
Summary of the method: as §1

LOC_OS07G06570-cb004 = tested on: LOC_OS07G06570-cb004
Summary of the method: as §1

LOC_OS07G07230-cb001 = tested on: LOC_OS07G07230-cb001
Summary of the method: as §1

Sequence of LOC_OS06G16330-cb003 (as listed by the source): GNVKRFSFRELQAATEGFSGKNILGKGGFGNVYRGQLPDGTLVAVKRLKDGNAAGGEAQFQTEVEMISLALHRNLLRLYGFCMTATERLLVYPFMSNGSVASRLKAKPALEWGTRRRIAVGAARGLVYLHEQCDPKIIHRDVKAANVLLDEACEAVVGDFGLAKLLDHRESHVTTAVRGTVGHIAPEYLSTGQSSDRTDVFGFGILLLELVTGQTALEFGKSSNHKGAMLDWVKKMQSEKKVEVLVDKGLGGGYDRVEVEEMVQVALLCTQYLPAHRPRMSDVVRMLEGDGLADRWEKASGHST

Structure (SMILES) | thermal shift delta Tm (LOC_OS02G45750-cb003) [°C] | thermal shift delta Tm (LOC_OS02G54510-cb004) [°C] | thermal shift delta Tm (LOC_OS03G04050-cb001) [°C] | thermal shift delta Tm (LOC_OS03G12390-cb001) [°C] | thermal shift delta Tm (LOC_OS03G27990-cb004) [°C] | thermal shift delta Tm (LOC_OS03G50450-cb001) [°C] | thermal shift delta Tm (LOC_OS03G50810-cb003) [°C] | thermal shift delta Tm (LOC_OS04G35114-cb001) [°C] | thermal shift delta Tm (LOC_OS04G38480-cb003) [°C] | thermal shift delta Tm (LOC_OS04G41100-cb001) [°C] | thermal shift delta Tm (LOC_OS04G57630-cb004) [°C] | thermal shift delta Tm (LOC_OS05G07850-cb002) [°C] | thermal shift delta Tm (LOC_OS05G16824-cb004) [°C] | thermal shift delta Tm (LOC_OS05G28520-cb001) [°C] | thermal shift delta Tm (LOC_OS05G30820-cb001) [°C] | thermal shift delta Tm (LOC_OS05G43570-cb004) [°C] | thermal shift delta Tm (LOC_OS06G16330-cb003) [°C] | thermal shift delta Tm (LOC_OS06G22820-cb001) [°C] | thermal shift delta Tm (LOC_OS07G06570-cb004) [°C] | thermal shift delta Tm (LOC_OS07G07230-cb001) [°C]
CCN(CC)CCCCNc1ncc2cc(-c3cc(OC)cc(OC)c3)c(NC(=O)NC(C)(C)C)nc2n1 | 1.08 | 0.28 | 0.67 | 0.06 | 0.5 | 0.93 | 0.47 | 0.79 | 0.83 | 0.46 | -0.1 | -0.15 | -2.16 | 0.72 | 0.45 | 0.68 | -0.04 | 0.57 | 1.02 | 0.36
Cc1nc2ccc(-n3ncc(C(=O)c4cc5ccccc5[nH]4)c3N)cc2[nH]1 | 2.94 | 4.14 | 0.05 | 1.25 | 0.29 | -0.16 | 0.75 | 3.8 | 0.93 | -0.16 | -0.26 | 2.01 | 0.01 | 0.51 | 0.59 | 0.2 | 0.87 | 0.56 | -0.34 | 0.11
O=C(NOCCO)c1ccc2cncn2c1Nc1ccc(I)cc1F | 0.53 | 0.01 | 0.75 | -0.37 | 0.29 | -0.24 | 0.06 | -0.73 | -1.85 | 0.39 | -0.36 | -0.3 | -1.92 | 0.09 | 0.54 | 0.3 | -0.27 | 0.39 | 0.35 | 0.91
NC[C@@](O)(c1ccc(Cl)cc1)c1ccc(-c2cn[nH]c2)cc1 | 1.24 | 0.3 | 0.31 | 0.49 | 0.56 | 0.8 | 0.36 | 1.05 | 1.51 | 0.81 | 0.11 | 1.75 | 0.67 | 0.5 | 0.47 | 2.11 | 0.77 | 0.65 | 0.91 | 0.04
O=c1[nH]nc(Sc2ncc([N+](=O)[O-])s2)n1-c1ccc2c(c1)OCCO2 | 1.36 | -0.1 | 0.22 | -1.14 | 0.03 | 0.84 | -0.33 | 0.5 | 3.06 | -0.54 | -1.46 | -1.46 | -2.53 | 0.59 | 0.64 | 0.84 | -0.58 | 0.5 | 3.84 | 0.07
